From PubChem BioAssay (NCATS)
Values without a mark were called inactive. Results filed as inconclusive are left out. Calls of active or inactive are those of the source. Unless noted, calls follow the shape of the dose curve; as a rule, active = well fitted curve in either direction with a large enough effect (not every such curve was filed as active); inconclusive = small, poorly fitted or top-dose-only effect, or another doubt; inactive = flat fitted curve, though single readings scatter.

What was measured:
[1] = target: Lysosomal acid glucosylceramidase (Homo sapiens) (UniProt P04062); test: Glucocerebrosidase-p2 (AID 348; in the data active = potency below about 10 µM; also: potency is read from the fitted curve at half-maximal effect); settings: purified GBA, blue fluorogenic substrate, 40 min
In short: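 Compounds titrated from 0.6 nM upwards against 0.2 nM enzyme in pH 5.9 citric acid/KH2PO4, taurocholate, tween-20; blue fluorogenic substrate 80 uM, 40 min room temperature, stopped and read Ex 365/Em 440 for AC50.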

[2] = AP1 Signaling Pathway (AID 357); settings: ME-180 AP-1-bla reporter, EGF-induced, beta-lactamase ratio, 5 h; at 7.69 µM (top of the series) unless noted;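 also: ME-180 reporter cells stimulated with EGF at its EC50 level; % is scaled to controls: 0 for no effect and ±100 for the full control effect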
In short: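 AP-1-bla ME-180 cells, Opti-MEM + 0.5% dialyzed FBS, plated overnight 37 °C. Cpd titration + EC50 EGF, 5 h 37 °C. CCF4 2.5 h RT; ex 405, em 460/530 ratio → %activity, AC50.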

[3] = NFAT Signaling Pathway (AID 444); settings: Jurkat NFAT-bla M1, carbachol, beta-lactamase ratio, 5 h; at 7.69 µM (top of the series) unless noted;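 also: carbachol stimulus at about its EC50 of 1 µM final; % is scaled to controls: 0 for no effect and ±100 for the full control effect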
In short: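 Read-out: CCF4 FRET ratio (460 nm/530 nm) after 1 h RT dye loading, used for %activity and AC50 from titration series. Cells: Jurkat NFAT-β-lactamase/M1 line, treated with compound plus 1 uM carbachol for 5 h, 37 °C.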

[4] = Stat Signaling Pathway (AID 446); settings: ME-180 SIE beta-lactamase reporter, IL-6 stimulated, 5 h; at 7.69 µM (top of the series) unless noted;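 also: ME-180 cervical cancer cells given 40 pM IL-6 alongside compound; SIE-controlled beta-lactamase reporter measured as 460/530 nm FRET emission ratio; % is scaled to controls: 0 for no effect and ±100 for the full control effect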
In short: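 ME-180 SIE-bla cells; overnight plating; cpd + IL-6 40 pM, 5 h, 37 C; LiveBLAzer 2.5 h RT; 460/530 nm emission ratio. Normalized to 300 pM IL-6 and 125 nM JAK inhibitor controls.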

[5] = target: Glucocorticoid receptor (Homo sapiens) (UniProt P04150); test: GR-GFP Redistribution (AID 450;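 active = compounds whose dose series gives a full or clear partial fitted curve of increased nuclear translocation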; also: potency is read from the fitted curve at half-maximal effect); settings: U2OS GR-GFP nuclear translocation, laser cytometry, 2 h
[6] = target: Glucocorticoid receptor (Homo sapiens) (UniProt P04150); test: GR-EFC Redistribution (AID 451; calls by dose curve; also: potency is read from the fitted curve at half-maximal effect); settings: CHO-K1 GR-EFC translocation, beta-gal luminescence, 2 h
In short: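 Translocation of GR-ED fusion to nuclear EA restores b-gal, read by luminescence after 1 h room-temperature detection. Engineered CHO-K1 biosensor cells, 1,000/well, exposed 2 h at 37 C to titrations up to 46 uM final.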

[7] = target: Mitogen-activated protein kinase 10 (Mus musculus) (UniProt Q61831); test: JNK3 AlphaScreen Assay (AID 530); settings: JNK3 lysate, c-Jun phosphorylation; series mostly up to 57.1 µM;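 also: kinase came from lysate of stimulated human HepG2 cells; signal reports phosphorylation of biotinylated GST-cJun 1-79 at Ser73 with 10 µM ATP; % is scaled to controls: 0 for no effect and ±100 for the full control effect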
In short: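 Compound titrations were preincubated 15 minutes at room temperature with substrate, antibody and pre-activated JNK3-containing HepG2 lysate. Reactions were started with 10 uM ATP and stopped with EDTA-containing bead buffer for AlphaScreen detection.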

[8] = target: 3',5'-cyclic-AMP phosphodiesterase 4B (Homo sapiens) (UniProt Q07343); test: qHTS Assay for Inhibitors of PDE-IV (AID 607; active = well fitted activation curve with a large enough effect in the main read-out, with a control signal flat, not every such curve was filed as active; also: % of control where 0% means no effect); settings: HEK293 ACTOne CNG channel cells, membrane potential fluorescence; series mostly up to 22.9 µM
In short: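 ACTOne HEK293 cells carry a modified cAMP-gated CNG channel and express endogenous PDE4; plated 1000 cells/well, compounds up to 22.9 uM final. Membrane-potential dye fluorescence (ex 535/em 590) was read; parental cells received 10 uM forskolin + 100 uM RO 20-1724.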

[9] = target: Cytochrome P450 3A4 (Homo sapiens) (UniProt P08684); test: qHTS Assay for Activators of Cytochrome P450 3A4 (AID 885; active = well fitted curve in the direction sought with a large enough effect; an effect the other way counts as inactive or inconclusive; also: nearly all actives have a fitted effect of over 65% in size); settings: recombinant CYP3A4, Luciferin-PPXE luminescence, 60 min; series mostly up to 57.1 µM
In short: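 20nM CYP3A4 + 25uM Luciferin-PPXE (=KM), 200mM KPO4; cpd 10 min RT; NADPH regen, 60 min RT; stop w/ detection buffer, 20 min; luminescence. Normalized to 57 uM ketoconazole.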

[10] = target: Dual specificity protein kinase CLK4 (Homo sapiens) (UniProt Q9HAZ1); test: qHTS Assay for Inhibitors of CDC-like Kinase 4 (ADP-Glo Assay) (AID 1771; active = well fitted curve in the direction sought with a large enough effect; an effect the other way counts as inactive or inconclusive; also: nearly all actives have a fitted effect of over 70% in size; also: potency is read from the fitted curve at half-maximal effect); settings: recombinant CLK4, ADP-Glo luminescence; series mostly up to 80 µM
In short: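 25 nM Clk4 with 100 uM RS repeat peptide and 1 uM ATP (final) in buffer with 2 mM MgCl2, 0.5 mM EGTA, 2.5 mM DTT, 0.01% Triton X-100; 1 h at room temperature; ADP-Glo luminescence for ADP formed.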

[11] = target: Dual specificity protein kinase CLK4 (Homo sapiens) (UniProt Q9HAZ1); test: qHTS Assay for Inhibitors of CDC-like Kinase 4 (ADP-FP Assay) (AID 1795; active = well fitted curve in the direction sought with a large enough effect; an effect the other way counts as inactive or inconclusive; also: nearly all actives have a fitted effect of over 60% in size; also: potency is read from the fitted curve at half-maximal effect); settings: Transcreener ADP fluorescence polarization; series mostly up to 50 µM
In short: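 Inhibition of ADP formation by 6.25 nM Clk4 is measured using 1 uM ATP and 100 uM RS repeat peptide over one hour. Produced ADP displaces a fluorescent tracer from antibody, lowering polarization.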

[12] = target: Ubiquitin carboxyl-terminal hydrolase 1 (Homo sapiens) (UniProt O94782); test: Inhibitors of USP1/UAF1: Pilot qHTS (AID 504865; active = well fitted curve in the direction sought with a large enough effect; an effect the other way counts as inactive or inconclusive;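 also: rhodamine fluorescence freed from ubiquitin-rhodamine substrate followed over time; top concentration of the series differs between compounds; % is scaled to controls: 0 for no effect and ±100 for the full control effect; nearly all actives have a fitted effect of over 35% in size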); settings: purified USP1/UAF1, Ub-rhodamine cleavage fluorescence; series mostly up to 54.9 µM
In short: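 Kinetic fluorescence assay: 1nM USP1/UAF1, 15 min compound preincubation, then 150nM Ub-Rho; 480/540 nm.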

[13] = Primary qHTS for small molecule stabilizers of the endoplasmic reticulum resident proteome: Secreted ER Calcium Modulated Protein (SERCaMP) assay (AID 1508630; active = well fitted curve in the direction sought with a large enough effect; an effect the other way counts as inactive or inconclusive; also: % is scaled to controls: 0 for no effect and ±100 for the full control effect); settings: SH-SY5Y GLuc-SERCaMP (Gaussia luciferase released on ER calcium loss) secretion, thapsigargin, luminescence; series mostly up to 38.4 µM
In short: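 GLuc-SERCaMP-expressing SH-SY5Y cells, pretreated 16 h with compound, are challenged with thapsigargin to empty ER calcium stores; after 4 h, coelenterazine is added directly to the medium and luminescence is imaged.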

[14] = target: Cytochrome P450 1A2 (Homo sapiens) (UniProt P05177); test: p450-cyp1a2 (AID 410; calls by dose curve; also: potency is read from the fitted curve at half-maximal effect;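 as to activity change, negative = inhibition: -100% = full effect of reference inhibitor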); settings: recombinant CYP1A2, luciferin-ME demethylation, luminescence; series mostly up to 57 µM
In short: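 20nM CYP1A2 with 100uM Luciferin-ME (at Km) in 100mM KPO4; compound preincubated 10 min, NADPH regeneration added, 60 min at room temperature. Luciferin quantified by luminescence after detection reagent; normalized to 57 uM furafylline.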

[15] = qHTS Assay for Identification of Small Molecule Agonists for Hypoxia Response Element Signaling Pathway (AID 914; active = well fitted activation curve with a large enough effect in the signal ratio, with a control signal flat, not every such curve was filed as active; the % refers to the signal ratio; also: % of control where 0% means no effect); settings: ME-180 (cervical carcinoma) HRE-bla reporter, beta-lactamase ratio, CoCl2, 17 h; activation: active compounds read high
In short: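 Read-out: CCF4 FRET ratio of 460nm to 530nm emission (excitation 405nm) after 2.5 hours at room temperature, taken from HRE-bla ME-180 cells that had been exposed to compound and EC50 CoCl2 for 17 hours.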

Glucocorticoid receptor (Homo sapiens), sequence (P04150 whole entry, looked up, the tested form may be a part): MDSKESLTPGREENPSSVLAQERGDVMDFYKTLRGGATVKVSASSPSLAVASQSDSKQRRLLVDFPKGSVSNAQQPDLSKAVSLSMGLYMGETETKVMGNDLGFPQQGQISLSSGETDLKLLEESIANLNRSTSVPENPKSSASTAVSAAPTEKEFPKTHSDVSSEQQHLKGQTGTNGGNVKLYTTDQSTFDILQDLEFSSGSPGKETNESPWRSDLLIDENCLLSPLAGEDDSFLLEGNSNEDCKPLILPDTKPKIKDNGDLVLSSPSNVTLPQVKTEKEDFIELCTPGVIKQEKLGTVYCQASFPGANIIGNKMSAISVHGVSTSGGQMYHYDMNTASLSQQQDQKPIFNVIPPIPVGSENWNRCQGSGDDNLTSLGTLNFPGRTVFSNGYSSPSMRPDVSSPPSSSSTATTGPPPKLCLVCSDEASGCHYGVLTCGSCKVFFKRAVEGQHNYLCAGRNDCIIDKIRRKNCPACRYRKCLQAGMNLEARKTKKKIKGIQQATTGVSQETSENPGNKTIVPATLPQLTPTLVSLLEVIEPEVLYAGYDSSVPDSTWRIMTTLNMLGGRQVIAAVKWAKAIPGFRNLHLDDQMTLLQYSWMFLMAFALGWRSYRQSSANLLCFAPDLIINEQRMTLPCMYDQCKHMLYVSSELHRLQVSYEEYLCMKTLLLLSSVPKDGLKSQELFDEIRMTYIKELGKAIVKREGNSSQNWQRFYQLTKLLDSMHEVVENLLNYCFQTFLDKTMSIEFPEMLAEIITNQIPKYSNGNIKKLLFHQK
3',5'-cyclic-AMP phosphodiesterase 4B (Homo sapiens), sequence (Q07343 whole entry, looked up): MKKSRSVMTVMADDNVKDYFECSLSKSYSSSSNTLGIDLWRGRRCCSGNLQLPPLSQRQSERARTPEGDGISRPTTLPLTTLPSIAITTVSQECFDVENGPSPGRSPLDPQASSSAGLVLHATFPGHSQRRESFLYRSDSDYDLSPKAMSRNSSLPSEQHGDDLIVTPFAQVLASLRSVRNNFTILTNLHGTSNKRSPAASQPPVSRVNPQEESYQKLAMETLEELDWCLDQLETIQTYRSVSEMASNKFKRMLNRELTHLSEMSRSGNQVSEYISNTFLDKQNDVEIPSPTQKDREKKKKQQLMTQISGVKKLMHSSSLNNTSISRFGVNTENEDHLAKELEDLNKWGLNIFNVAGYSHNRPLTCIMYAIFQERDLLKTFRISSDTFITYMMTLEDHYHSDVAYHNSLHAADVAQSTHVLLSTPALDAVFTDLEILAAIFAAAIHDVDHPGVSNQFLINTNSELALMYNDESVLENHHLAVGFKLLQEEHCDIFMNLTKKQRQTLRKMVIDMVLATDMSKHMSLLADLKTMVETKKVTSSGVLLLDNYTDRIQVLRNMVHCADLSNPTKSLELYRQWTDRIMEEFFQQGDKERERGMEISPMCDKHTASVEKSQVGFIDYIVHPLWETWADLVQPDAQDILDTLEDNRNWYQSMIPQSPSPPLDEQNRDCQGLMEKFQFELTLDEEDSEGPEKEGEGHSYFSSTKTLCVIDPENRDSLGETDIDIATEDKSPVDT
Cytochrome P450 1A2 (Homo sapiens), sequence (P05177 whole entry, looked up): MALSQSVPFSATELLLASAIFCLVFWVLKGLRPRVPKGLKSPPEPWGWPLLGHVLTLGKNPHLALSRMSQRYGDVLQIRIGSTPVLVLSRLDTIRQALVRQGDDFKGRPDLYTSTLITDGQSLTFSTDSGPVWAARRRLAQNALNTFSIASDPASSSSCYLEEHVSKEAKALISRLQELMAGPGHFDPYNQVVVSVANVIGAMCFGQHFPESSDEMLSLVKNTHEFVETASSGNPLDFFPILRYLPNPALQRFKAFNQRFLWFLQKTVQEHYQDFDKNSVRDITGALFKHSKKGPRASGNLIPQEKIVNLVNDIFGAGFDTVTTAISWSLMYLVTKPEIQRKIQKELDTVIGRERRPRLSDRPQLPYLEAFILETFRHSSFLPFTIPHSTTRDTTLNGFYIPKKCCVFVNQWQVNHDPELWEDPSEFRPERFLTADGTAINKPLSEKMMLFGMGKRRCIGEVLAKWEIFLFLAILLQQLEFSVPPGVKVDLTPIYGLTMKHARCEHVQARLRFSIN
Dual specificity protein kinase CLK4 (Homo sapiens), sequence (Q9HAZ1 whole entry, looked up): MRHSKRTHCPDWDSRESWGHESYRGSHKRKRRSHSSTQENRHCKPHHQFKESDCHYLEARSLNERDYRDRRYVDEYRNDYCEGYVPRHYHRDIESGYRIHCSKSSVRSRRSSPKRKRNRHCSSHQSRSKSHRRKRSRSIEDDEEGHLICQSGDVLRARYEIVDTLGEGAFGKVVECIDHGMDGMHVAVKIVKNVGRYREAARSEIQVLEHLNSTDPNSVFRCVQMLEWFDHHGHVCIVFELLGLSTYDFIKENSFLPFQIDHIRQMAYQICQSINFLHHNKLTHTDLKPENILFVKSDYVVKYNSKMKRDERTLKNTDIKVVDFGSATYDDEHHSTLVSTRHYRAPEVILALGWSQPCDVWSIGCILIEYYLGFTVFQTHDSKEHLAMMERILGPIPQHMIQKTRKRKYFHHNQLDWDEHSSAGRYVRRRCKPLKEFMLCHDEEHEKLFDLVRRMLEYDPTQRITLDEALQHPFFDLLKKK
Lysosomal acid glucosylceramidase (Homo sapiens), sequence (P04062 whole entry, looked up): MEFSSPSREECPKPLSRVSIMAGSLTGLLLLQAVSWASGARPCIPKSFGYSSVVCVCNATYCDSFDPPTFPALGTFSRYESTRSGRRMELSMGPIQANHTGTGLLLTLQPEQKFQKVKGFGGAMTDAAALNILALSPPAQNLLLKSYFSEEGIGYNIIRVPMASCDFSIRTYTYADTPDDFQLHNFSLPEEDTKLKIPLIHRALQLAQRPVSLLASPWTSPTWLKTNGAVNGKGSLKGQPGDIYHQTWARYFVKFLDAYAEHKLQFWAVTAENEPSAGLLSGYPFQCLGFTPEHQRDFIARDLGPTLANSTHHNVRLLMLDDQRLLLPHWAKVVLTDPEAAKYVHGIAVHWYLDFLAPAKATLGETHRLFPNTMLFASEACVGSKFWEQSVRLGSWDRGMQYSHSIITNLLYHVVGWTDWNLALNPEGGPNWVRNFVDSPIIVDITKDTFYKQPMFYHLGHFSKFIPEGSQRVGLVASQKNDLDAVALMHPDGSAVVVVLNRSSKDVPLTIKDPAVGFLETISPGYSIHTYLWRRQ
Ubiquitin carboxyl-terminal hydrolase 1 (Homo sapiens), sequence (O94782 whole entry, looked up): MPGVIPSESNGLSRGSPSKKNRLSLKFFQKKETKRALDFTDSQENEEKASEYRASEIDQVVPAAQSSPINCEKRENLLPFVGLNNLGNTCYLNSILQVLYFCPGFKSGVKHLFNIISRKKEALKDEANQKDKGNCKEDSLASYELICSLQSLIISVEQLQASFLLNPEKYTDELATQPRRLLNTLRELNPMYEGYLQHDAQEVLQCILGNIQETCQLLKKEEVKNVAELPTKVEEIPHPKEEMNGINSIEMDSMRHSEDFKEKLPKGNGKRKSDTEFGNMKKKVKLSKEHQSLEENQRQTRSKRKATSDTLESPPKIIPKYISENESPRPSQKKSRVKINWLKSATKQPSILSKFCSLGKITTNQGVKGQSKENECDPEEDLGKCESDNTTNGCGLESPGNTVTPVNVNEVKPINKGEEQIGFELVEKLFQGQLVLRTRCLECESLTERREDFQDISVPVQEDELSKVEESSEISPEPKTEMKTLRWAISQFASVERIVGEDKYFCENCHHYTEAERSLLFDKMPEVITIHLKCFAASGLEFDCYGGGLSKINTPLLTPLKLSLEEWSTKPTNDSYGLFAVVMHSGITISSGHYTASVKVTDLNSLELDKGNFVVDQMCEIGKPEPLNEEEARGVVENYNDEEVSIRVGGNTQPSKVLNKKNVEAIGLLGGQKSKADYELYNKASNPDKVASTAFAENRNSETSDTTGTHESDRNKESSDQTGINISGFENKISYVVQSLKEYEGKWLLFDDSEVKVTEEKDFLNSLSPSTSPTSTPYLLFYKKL
Cytochrome P450 3A4 (Homo sapiens), sequence (P08684 whole entry, looked up): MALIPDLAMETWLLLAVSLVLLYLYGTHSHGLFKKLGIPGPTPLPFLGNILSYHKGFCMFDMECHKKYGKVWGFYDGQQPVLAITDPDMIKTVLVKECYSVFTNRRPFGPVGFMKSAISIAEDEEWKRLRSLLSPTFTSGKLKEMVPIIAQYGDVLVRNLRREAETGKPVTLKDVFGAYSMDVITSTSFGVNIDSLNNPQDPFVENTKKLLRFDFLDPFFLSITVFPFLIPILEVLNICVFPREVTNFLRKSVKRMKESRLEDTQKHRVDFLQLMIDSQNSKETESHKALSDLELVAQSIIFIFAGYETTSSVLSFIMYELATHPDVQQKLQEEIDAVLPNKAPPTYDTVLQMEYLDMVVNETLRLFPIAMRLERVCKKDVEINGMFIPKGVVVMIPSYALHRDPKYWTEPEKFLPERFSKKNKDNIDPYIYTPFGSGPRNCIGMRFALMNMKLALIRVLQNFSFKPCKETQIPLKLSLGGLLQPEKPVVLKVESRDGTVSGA

SMILES | Potency [1] | activity change, negative = inhibition [2] | activity change, negative = inhibition [3] | activity, negative = inhibition [4] | Potency [5] | Potency [6] | Potency [7] | Potency [8] | Potency [9] | Potency [10] | Potency [11] | Potency [12] | outcome [13] | Potency [14] | activation [15]
COc1ncc2nc(-c3ccc(Cl)cc3)c(=O)n(C)c2n1 | > 11.4 µM | -10.2% | 8.73% | 1.71% | > 9.22 µM | > 46 µM | inactive | inactive | inactive | inactive | inactive | inactive | inactive |  | 
COCCn1c(=O)c(-c2cccc(C#N)c2)nc2cnc(Nc3ccccc3)nc21 | > 11.4 µM | -6.21% | 3.3% | -15.6% | > 9.22 µM | > 46 µM | inactive | inactive |  |  | inactive | inactive | inactive | 2.51 µM (active) | 
COc1ccccc1-c1cc(NCc2cnc(C)cn2)ncn1 | > 11.4 µM | 5.08% | 2.34% | 2.04% | > 46 µM | > 46 µM | inactive | inactive |  | 28.2 µM (active) |  | inactive | inactive | 12.6 µM (active) | 25.8%
CN(C)C(=O)c1ccc(-c2ccc3ncnc(N4CCNCC4)c3c2)cc1 | > 11.4 µM | -26.4% | 4.61% | -3.14% | > 46 µM | > 46 µM | inactive | inactive |  |  | inactive | inactive | inactive | inactive | 
COc1ccc(CNc2ncnc3ccc(-c4ccc5c(c4)OCO5)cc23)c(OC)c1 |  | -16.9% |  | -5.8% |  | > 46 µM | inactive |  |  | 1.41 µM (active) | 0.398 µM (active) | inactive | inactive |  | 
COCCNc1nc(-c2c(C)noc2C)nc2ccccc12 | > 11.4 µM | 1.66% | 22.9% | 17.6% | > 46 µM | > 46 µM | inactive | inactive | inactive |  | inactive | inactive | inactive | 0.126 µM (active) | 
Cc1ccccc1-c1nc(N(C)C)c2ccccc2n1 | > 11.4 µM | 5.33% | -0.255% | 6.41% | > 46 µM | > 46 µM | inactive | inactive |  |  | inactive | inactive | inactive | 0.631 µM (active) | 
